Most compounds without a hit are left out; they make up all but 0.78% or so of the library.
RECQ1 helicase: inhibitors of human RECQ1 DNA helicase; P46063; RECQ1 DNA unwinding, red fluorescence kinetic read; AID 2549; Potency, µM (highest dose often 57.3 µM), usual class: inhibitors; 240,000 compounds, 0.54% hits; further: nearly all actives have a fitted effect of over 30% in size
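RECQ1T1 50 nM; forked duplex (20 bp + 30-nt ss tails) 200 nM, ATP 2 mM final; pH 8.0, 2 mM MgCl2, 2.5 ug/ml poly(dI-dC); 15 min compound preincubation; discontinuous kinetic read over 2 h at RT.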
BLM inh: inhibitors of human Bloom syndrome helicase BLM; recombinant BLM DNA unwinding, fluorescence dequenching; Potency, µM (doses to about 56.1 µM), most hits filed as inhibitors; 350,000 compounds, 0.2% hits; AID 2528; further: nearly all actives have a fitted effect of over 35% in size
APEX1 inh: APE1 (human) endonuclease inhibition | P27695 | recombinant APE1, TAMRA/BHQ-2 abasic DNA cleavage fluorescence | Potency, µM (top dose mostly 65.8 µM), most hits filed as inhibitors | 350,000 compounds, 0.35% hits | AID 2517; further: nearly all actives have a fitted effect of over 55% in size
Target sequence (P27695 whole entry, looked up): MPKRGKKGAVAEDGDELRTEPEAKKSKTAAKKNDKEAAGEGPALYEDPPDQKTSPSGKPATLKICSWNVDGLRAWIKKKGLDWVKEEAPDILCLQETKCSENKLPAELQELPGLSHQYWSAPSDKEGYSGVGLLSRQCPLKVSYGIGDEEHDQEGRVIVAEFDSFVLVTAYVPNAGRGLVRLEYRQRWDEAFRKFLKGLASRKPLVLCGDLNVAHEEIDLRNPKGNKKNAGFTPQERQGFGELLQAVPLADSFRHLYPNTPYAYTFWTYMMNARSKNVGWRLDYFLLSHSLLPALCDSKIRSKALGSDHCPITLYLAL
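APE1 at 0.75 nM final was preincubated with compound 15 min at room temperature, then 50 nM double-stranded THF abasic-site substrate (5'-TAMRA/3'-BHQ-2) was added. Fluorescence (ex 525/em 598 nm) was read kinetically; third-minus-first read gave activity.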
L3MBTL1 block: blocks human L3MBTL1 | Q9Y468 | AlphaScreen L3MBTL1–H3K9me1 peptide binding | Potency, µM (titrated, usually from 57.1 µM), most hits filed as inhibitors | 230,000 compounds, 0.66% hits; further: nearly all actives have a fitted effect of over 60% in size
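AlphaScreen assay: L3MBTL1 (50 nM final) was preincubated 30 min at room temperature with biotinylated H3(1-15)K9me1 peptide (75 nM final), then 30 min with library compounds; streptavidin donor and nickel chelate acceptor beads (10 ug/mL final) added, 30 min dark.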
Of the large screens only hits and unclear results are named; the others gave an inactive call; ! = not active in a repeat. The call rests on the fitted dose curve; in most records, active means well fitted curve in the direction sought with a large enough effect; inconclusive means small, poorly fitted or top-dose-only effect, or another doubt; inactive means no such curve, though single readings can be large; an effect the other way counts as inactive or inconclusive.

C=CC(C)=O	none (no result: BLM inh, L3MBTL1 block)
CC(Cl)CCl (centres undefined)	none (no result: BLM inh, L3MBTL1 block)
O=C1NC(=O)N(Cc2ccco2)C(=O)/C1=C\c1cccn1CCOc1ccc(Cl)cc1	RECQ1 helicase inconclusive
CCN(CC)c1ccc(/C=C2/C(=O)NC(=O)N(Cc3ccco3)C2=O)cc1	RECQ1 helicase 31.6µM, APEX1 inh inconclusive, L3MBTL1 block inconclusive
O=S(=O)(O)F	none (no result: BLM inh, L3MBTL1 block)
C=C[C@H]1CN2CC[C@H]1C[C@H]2[C@H](OC(=O)OCC)c1ccnc2ccc(OC)cc12	none (no result: RECQ1 helicase, BLM inh, L3MBTL1 block)
C/C=C(\C)C(=O)N[C@@H](c1ccccc1)[C@@H](O)C(=O)O[C@H]1C[C@@]2(O)[C@@H](OC(=O)c3ccccc3)C3[C@](C)(C(=O)[C@H](OC(C)=O)C(=C1C)C2(C)C)[C@@H](O)C[C@H]1OC[C@@]31OC(C)=O (some centres undefined)	none
O=C1NC(=O)N(CCc2ccc(F)cc2)C(=O)/C1=C/c1ccco1	RECQ1 helicase 28.2µM, APEX1 inh 10µM (no result: L3MBTL1 block)
COc1ccc(/C=C2/C(=O)N(Cc3ccco3)C(=O)N(C(C)C)C2=O)cc1	RECQ1 helicase 25.1µM, APEX1 inh 22.4µM, L3MBTL1 block inconclusive
C=CCN1C(=O)/C(=C/c2cccs2)C(=O)NC1=S	L3MBTL1 block inconclusive
CN(C)[C@@H]1C(=O)C(C(N)=O)=C(O)[C@@]2(O)C(=O)C3=C(O)c4c(O)cccc4[C@@](C)(O)[C@H]3[C@H](O)[C@@H]12	RECQ1 helicase 11.2µM!, APEX1 inh 7.94µM!, L3MBTL1 block 1µM!
N/C(=N\[N+](=O)[O-])N/N=C/c1ccc(O)cc1	none
CN(C)[C@@H]1C(=O)C(C(N)=O)=C(O)[C@@]2(O)C(=O)C3=C(O)c4c(O)ccc(Cl)c4[C@@](C)(O)[C@H]3C[C@@H]12	none (no result: RECQ1 helicase, L3MBTL1 block)
CC(C)c1ccc(N2C(=O)NC(=O)/C(=C\c3cnc(-c4ccccc4)nc3)C2=O)cc1	none
CC(C)C[C@H](CN)CC(=O)O	none (no result: RECQ1 helicase, BLM inh, L3MBTL1 block)
CC(=O)[O-].CC(=O)[O-].O.O.[Cd+2]	APEX1 inh 0.794µM (no result: BLM inh, L3MBTL1 block)
C=C(C)[C@@H]1CC[C@]2(C(=O)O)CC[C@]3(C)[C@H](CCC4[C@@]5(C)CC[C@H](O)C(C)(C)[C@@H]5CC[C@]43C)[C@@H]12 (some centres undefined)	none (no result: BLM inh, L3MBTL1 block)
CN(C)c1ccc(N(C)C)cc1	APEX1 inh inconclusive (no result: BLM inh, L3MBTL1 block)
CCN1/C(=C\C=C\C2=[N+](CC)c3ccccc3C2(C)C)C(C)(C)c2ccccc21	RECQ1 helicase 28.2µM, BLM inh 7.94µM, APEX1 inh 31.6µM (no result: L3MBTL1 block)
CN(C)c1ccc(/C=C2/C(=O)NC(=O)N(Cc3ccco3)C2=O)cc1	RECQ1 helicase inconclusive, APEX1 inh 28.2µM, L3MBTL1 block inconclusive
CO/N=C(\C(=O)N[C@@H]1C(=O)N2C(C(=O)O)=C(CSc3nc(=O)c(O)nn3C)CS[C@H]12)c1csc(N)n1	APEX1 inh 14.1µM (no result: RECQ1 helicase, BLM inh, L3MBTL1 block)
NC1C=CC=C(C(=O)O)C1 (centres undefined)	APEX1 inh 12.6µM! (no result: BLM inh, L3MBTL1 block)
O=C1NC(=O)N(Cc2ccccc2)C(=O)/C1=C/C=C/c1ccco1	RECQ1 helicase 11.2µM, APEX1 inh inconclusive, L3MBTL1 block 28.2µM
Cc1nc(Cl)sc1C(=O)Nc1ccc2ccccc2c1	none
CC(=O)O[C@H]1C(=O)[C@@]2(C)C([C@H](OC(=O)c3ccccc3)[C@]3(O)C[C@H](OC(=O)[C@H](O)[C@@H](NC(=O)c4ccccc4)c4ccccc4)C(C)=C1C3(C)C)[C@]1(OC(C)=O)CO[C@@H]1C[C@@H]2OC(=O)[C@H](C)NC(=O)c1ccc(-c2c3ccc(=O)cc-3oc3cc(O)ccc23)c(C(=O)O)c1 (some centres undefined)	RECQ1 helicase 3.16µM, BLM inh 3.16µM, APEX1 inh 3.16µM (no result: L3MBTL1 block)
O=C(Nc1ccc2ccccc2c1)c1nn(C23CC4CC(CC(C4)C2)C3)cc1Br	APEX1 inh 4.47µM
CCN1C(=O)C(=C/C=C/c2ccco2)C(=O)N(CC)C1=S	APEX1 inh inconclusive, L3MBTL1 block 12.6µM
CC1=C(C(=O)O)N2C(=O)C(NC(=O)Cc3ccccc3)C2SC1 (centres undefined)	none (no result: L3MBTL1 block)
O=C1NC(=S)N(Cc2ccco2)C(=O)/C1=C\c1cccs1	RECQ1 helicase 7.08µM, BLM inh 28.2µM, APEX1 inh 3.55µM (no result: L3MBTL1 block)
CC(C)c1ccc(N2C(=O)NC(=O)/C(=C\C=C\c3ccco3)C2=O)cc1	RECQ1 helicase 15.8µM, BLM inh inconclusive, APEX1 inh inconclusive (no result: L3MBTL1 block)
Nc1nonc1C(=O)N/N=C/c1ccc([N+](=O)[O-])o1	L3MBTL1 block 35.5µM
